Screens from PubChem.
An excerpt weighted towards active compounds, which were near 12% of everything screened.
OTUD3 inh = inhibitors of human OTUD3 deubiquitinase | OTU domain-containing protein 3 (Homo sapiens), Q5T2D3 | purified OTUD3, Ub-rhodamine fluorescence, 2 h | inhibition, % at 25 µM | hit rate 0.7% among 47,000
USP17 block = inhibitors of human USP17 deubiquitinase; Ubiquitin carboxyl-terminal hydrolase 17-like protein 5 (Homo sapiens), A8MUK1; purified USP17, Ub-rhodamine cleavage fluorescence, 3 h; inhibition, % at 50 µM; hit rate 6.5% among 47,000
USP30 block = inhibitors of human USP30 deubiquitinase; Ubiquitin carboxyl-terminal hydrolase 30 (Homo sapiens), Q70CQ3; purified USP30, Ub-rhodamine cleavage fluorescence; inhibition, % at 25 µM; hit rate 5.3% among 47,000; AID 1645860, 2021
Target sequence (Q70CQ3 whole entry, looked up): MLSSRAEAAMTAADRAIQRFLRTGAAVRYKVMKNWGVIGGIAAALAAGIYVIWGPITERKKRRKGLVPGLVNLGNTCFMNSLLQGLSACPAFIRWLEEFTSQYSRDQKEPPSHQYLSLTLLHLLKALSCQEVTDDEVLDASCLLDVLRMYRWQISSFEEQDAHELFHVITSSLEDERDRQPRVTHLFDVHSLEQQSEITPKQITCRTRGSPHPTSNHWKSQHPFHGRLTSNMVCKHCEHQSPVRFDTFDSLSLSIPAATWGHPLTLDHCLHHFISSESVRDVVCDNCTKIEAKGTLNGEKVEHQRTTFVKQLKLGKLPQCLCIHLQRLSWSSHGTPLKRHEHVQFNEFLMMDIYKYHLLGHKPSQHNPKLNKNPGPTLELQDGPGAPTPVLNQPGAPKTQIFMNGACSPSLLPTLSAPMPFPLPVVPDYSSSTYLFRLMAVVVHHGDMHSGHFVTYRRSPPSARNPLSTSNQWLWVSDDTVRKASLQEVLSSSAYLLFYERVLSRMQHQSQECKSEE
USP28 block = inhibitors of human USP28 deubiquitinase; Ubiquitin carboxyl-terminal hydrolase 28 (Homo sapiens), Q96RU2; purified USP28, Ub-rhodamine cleavage fluorescence, 30 min; inhibition, % at 25 µM; hit rate 3% among 47,000; AID 1645857, 2021
Each line names hits and unclear results; the compound was inactive in the other large screens. Rule as the data show it: active = inhibition above about 30%; inactive = the rest.

COCCN1[C@H]2CCN(Cc3ccc(OC)cc3)CC[C@@H]2Oc2ccccc2S1(=O)=O	none
O=C(c1cccnc1)N1CCC2(CC1)CC1(CO2)Nc2ccccc2-n2cccc21 (stereo not drawn)	USP17 block 71.2
O=S1(=O)NC(=NCCc2ccc(Cl)cc2Cl)c2ccccc21	USP17 block 58
COC1=CC(=O)c2c(O)c3c(c(C)c2C1=O)C[C@@]1(O)[C@H](O[C@H]2CC[C@H](O[C@H]4C[C@@](C)(O)[C@H](OC(=O)c5c(C)ccc(C)c5O)[C@H](C)O4)[C@@H](C)O2)C(=O)C(C(C)=O)=C(O)[C@@]1(O)C3=O	OTUD3 inh 53, USP28 block 63
CCc1cc(C(F)(F)F)n2nc(C3CCN(C(=O)c4ccccc4F)C3)cc2n1 (stereo not drawn)	none
O=C(NCc1ccc2c(c1)OCO2)c1nnc(C(=O)Nc2ccc(F)cc2)s1	none
O=C(CSc1ccc2nnc(-c3cccc(F)c3)n2n1)N1CCCc2ccccc21	OTUD3 inh 39.8, USP17 block 62.6, USP30 block 72.9, USP28 block 44.5
O=C(CCc1nnc2ccc(N3CCCCC3)nn12)NCCN1CCOCC1	none
Cc1ccc(C(C)C)cc1OCC(=O)Nc1nc2ccccc2[nH]1	none
COc1ccc(C(CNC(=O)Cc2cccc(C)c2)N2CCOCC2)cc1 (stereo not drawn)	none
Nc1ccccc1-c1nnc(SCC(=O)c2ccccc2)o1	USP30 block 33
CCN(CC)c1ccc(C(=O)CN2CCC(S(=O)(=O)c3ccc(C)cc3)CC2)cc1	none
Cc1ccccc1NC(=O)Cc1nnc2c(-c3nc(C4CC4)no3)cccn12	none
Cc1nc(-c2ccc(NC(=O)N3CCN(c4ccccn4)CC3)cc2)no1	USP28 block 61.9
O=C(OCc1cc(=O)n2cc(Br)ccc2n1)c1ccc(S(=O)(=O)N2CCc3ccccc3C2)cc1	none
COc1ccc(-c2ncc3c(=O)n(Cc4cccnc4)c(=O)n(C)c3n2)cc1	USP30 block 35.8
COc1ccc(CC(=O)NCc2cc(-c3ccccc3)on2)cc1OC	none
COc1cccc(NC(=O)C(C)OC(=O)c2ccc(NS(=O)(=O)c3ccc(F)c(F)c3)cc2)c1 (stereo not drawn)	none
Cc1ccc(N2CCN(CCc3nc4cc(NC(=O)Nc5ccccc5)ccc4n3C)CC2)cc1	USP17 block 42.9
O=C(Nc1ccc2c(c1)OCCO2)c1ccc(N2CCCC2=O)cc1	USP17 block 35, USP30 block 67, USP28 block 45
Cc1ccc(C)c(N(CC(=O)NCCN2CCOCC2)S(=O)(=O)c2ccccc2)c1	none
CC(=O)c1cccc(NC(=O)Nc2ccc(CCc3nc4ccccc4n3C)cc2)c1	USP17 block 33
CC(OC(=O)c1ccc(N(C)C)cc1)C(=O)Nc1ccc2c(c1)OCCO2 (stereo not drawn)	USP17 block 40
Cc1ccc(C(=O)C2CC(=O)Nc3c2c(C)nn3-c2ccc(C)c(C)c2)s1 (stereo not drawn)	USP17 block 70, USP30 block 50
Cc1c(OCc2ccc(Cl)cc2Cl)ccc2c1OC(C)(C)CC2=O	none
CCC1(C)Cc2c(sc3nc(SC)nc(SCC(=O)NC(C)Cc4ccccc4)c23)CO1 (stereo not drawn)	none
COc1ccccc1NC(=O)CSc1nc(=O)n2ccccc2n1	none
COc1ccc([C@@H]2CN(Cc3ccccc3F)C[C@H]2c2cc(=O)[nH]c(C)n2)cc1	none
COc1cc(CO)cc2c1C(=O)c1c(O)cc(O)cc1C2=O	none
COc1ccc(NC(=O)NCCN2CCN(c3ccccc3F)CC2)c(OC)c1	none
O=C(c1cccnn1)N1C[C@@H]2OCC(=O)N(CCc3ccccc3)[C@H]2C1	none
CCN(CC)c1ccc(NC(=O)C2=CCN(S(=O)(=O)c3ccc(F)cc3)CC2)c(C)c1	USP28 block 35.4
O=C(/C=C/c1cnc2ccccc2c1)NCc1ccccc1	USP17 block 50.1, USP30 block 41.4
Cc1nc(SCC(=O)Nc2ccc3c(c2)OCO3)c2oc3ccccc3c2n1	none
COc1cccc(C(=O)NCCSc2ccc(Cl)cc2)c1	USP17 block 34.9, USP28 block 43.9
Cc1ccc(CN2C[C@H]3C[C@H](C(=O)NCC4CC4)[C@@H](C2)O3)cc1	none (no result: USP30 block, USP28 block)
Cc1cc(C)cc(N2C(N)=NC(N)=NC2c2ccccc2F)c1 (stereo not drawn)	USP30 block 36.9
CCOc1ccc(NC(=O)c2cccc(-n3cnnc3)n2)cc1	none
Cn1c2ccccc2c(=O)c2c(=O)n(Cc3ccccc3)c(-c3ccc(C(C)(C)C)cc3)nc21	USP17 block 50
O=C(Nc1ccc2c(c1)OCO2)c1cncc(NS(=O)(=O)c2ccc3c(c2)OCCO3)c1	none
O=C(NC1CCCCCC1)C(Cc1ccccc1)NS(=O)(=O)c1ccc2c(c1)OCCO2 (stereo not drawn)	USP17 block 49
CN1C(=O)c2cc(S(=O)(=O)Nc3ccc(F)cc3)ccc2Oc2cccnc21	none
Cc1cc(SCC(=O)NCc2ccccc2)nc(C)n1	none (no result: USP30 block, USP28 block)
COc1cccc(C(=O)N2Cc3ccccc3CN3C(=O)NC(=O)C3C2)c1 (stereo not drawn)	none
